# This is one part of a sample in which the strongest signals are shown more often than they occur.
# B1: Neuropilin-1 (Rattus norvegicus), Q9QWJ9 (protein)
# chain: MERGLPLLCATLALALALAGAFRSDKCGGTIKIENPGYLTSPGYPHSYHPSEKCEWLIQAPEPYQRIMINFNPHFDLEDRDCKYDYVEVIDGENEGGRLWGKFCGKIAPSPVVSSGPFLFIKFVSDYETHGAGFSIRYEIFKRGPECSQNYTAPTGVIKSPGFPEKYPNSLECTYIIFAPKMSEIILEFESFDLEQDSNPPGGVFCRYDRLEIWDGFPEVGPHIGRYCGQKTPGRIRSSSGILSMVFYTDSAIAKEGFSANYSVLQSSISEDFKCMEALGMESGEIHSDQITASSQYGTNWSVERSRLNYPENGWTPGEDSYREWIQVDLGLLRFVTAVGTQGAISKETKKKYYVKTYRVDISSNGEDWITLKEGNKAIIFQGNTNPTDVVFGVFPKPLITRFVRIKPASWETGISMRFEVYGCKITDYPCSGMLGMVSGLISDSQITASNQGDRNWMPENIRLVTSRTGWALPPSPHPYINEWLQVDLGDEKIVRGVIIQGGKHRENKVFMRKFKIAYSNNGSDWKMIMDDSKRKAKSFEGNNNYDTPELRAFTPLSTRFIRIYPERATHSGLGLRMELLGCEVEVPTAGPTTPNGNPVDECDDDQANCHSGTGDDFQLTGGTTVLATEKPTIIDSTIQSEFPTYGFNCEFGWGSHKTFCHWEHDSHAQLRWRVLTSKTGPIQDHTGDGNFIYSQADENQKGKVARLVSPVVYSQSSAHCMTFWYHMSGSHVGTLRVKLHYQKPEEYDQLVWMVVGHQGDHWKEGRVLLHKSLKLYQVIFEGEIGKGNLGGIAVDDISINNHIPQEDCAKPTDLDKKNTEIKIDETGSTPGYEEGKGDKNISRKPGNVLKTLDPILITIIAMSALGVLLGAVCGVVLYCACWHNGMSERNLSALENYNFELVDGVKLKKDKLNPQSNYSEA
# Key:
# Assay in all cases: glycan array binding signal (z-score within array); higher = stronger binding
# Details in all cases: glycan notation: IUPAC condensed, linker removed
# [1] = biological target: Fuc(a1-2)Gal(b1-4)GlcNAc(b1-2)Man(a1-3)[Fuc(a1-2)Gal(b1-4)GlcNAc(b1-2)Man(a1-6)]Man(b1-4)GlcNAc(b1-4)GlcNAc
# Summary of the method: (§1)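 Columns mapping to the same glycan were averaged after glycan names were converted to IUPAC-condensed notation. The data come from 3228 arrays in the Consortium for Functional Glycomics database, limited to those with an available protein sequence. Binding is reported as a within-array Z-score averaged across arrays of one protein sequence and across linkers.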
# [2] = biological target: Fuc(a1-2)Gal(b1-4)[Fuc(a1-3)]GlcNAc(b1-2)Man(a1-3)[Fuc(a1-2)Gal(b1-4)[Fuc(a1-3)]GlcNAc(b1-2)Man(a1-6)]Man(b1-4)GlcNAc(b1-4)GlcNAc
# Summary of the method: as §1
# Fuc(a1-2)[Gal(a1-3)]Gal = biological target: Fuc(a1-2)[Gal(a1-3)]Gal
# Summary of the method: as §1
# [3] = biological target: Fuc(a1-2)[Gal(a1-3)]Gal(b1-4)GlcNAc(b1-2)Man(a1-3)[Fuc(a1-2)[Gal(a1-3)]Gal(b1-4)GlcNAc(b1-2)Man(a1-6)]Man(b1-4)GlcNAc(b1-4)GlcNAc
# Summary of the method: as §1
# [4] = biological target: Fuc(a1-2)[GalNAc(a1-3)]Gal(b1-4)GlcNAc(b1-2)Man(a1-3)[GalNAc(a1-3)[Fuc(a1-2)]Gal(b1-4)GlcNAc(b1-2)Man(a1-6)]Man(b1-4)GlcNAc(b1-4)GlcNAc
# Summary of the method: as §1
# [5] = biological target: Fuc(a1-2)[GalNAc(a1-3)]Gal(b1-4)GlcNAc(b1-3)Gal(b1-4)GlcNAc
# Summary of the method: as §1
# [6] = biological target: Fuc(a1-3)[Gal(b1-4)]GlcNAc(b1-2)Man(a1-6)[Gal(b1-4)GlcNAc(b1-2)Man(a1-3)]Man(b1-4)GlcNAc(b1-4)GlcNAc
# Summary of the method: as §1
# [7] = biological target: Fuc(a1-3)[Gal(b1-4)]GlcNAc6S
# Summary of the method: as §1
# [8] = biological target: Fuc(a1-3)[Gal3S(b1-4)]GlcNAc
# Summary of the method: as §1
# [9] = biological target: Gal(a1-3)Gal(b1-4)[Fuc(a1-3)]GlcNAc(b1-2)Man(a1-3)[Gal(a1-3)Gal(b1-4)[Fuc(a1-3)]GlcNAc(b1-2)Man(a1-6)]Man(b1-4)GlcNAc(b1-4)GlcNAc
# Summary of the method: as §1
# Gal(a1-4)Gal(b1-4)GlcNAc = biological target: Gal(a1-4)Gal(b1-4)GlcNAc
# Summary of the method: as §1
# Gal(b1-2)Gal = biological target: Gal(b1-2)Gal
# Summary of the method: as §1
# [10] = biological target: Gal(b1-3)GlcNAc(b1-2)Man(a1-3)[Gal(b1-3)GlcNAc(b1-2)Man(a1-6)]Man(b1-4)GlcNAc(b1-4)GlcNAc
# Summary of the method: as §1
# [11] = biological target: Gal(b1-3)[Neu5Ac(b2-6)]GalNAc
# Summary of the method: as §1
# [12] = biological target: Gal(b1-4)GalNAc(a1-3)[Fuc(a1-2)]Gal(b1-4)GlcNAc
# Summary of the method: as §1
# GlcA(b1-6)Gal = biological target: GlcA(b1-6)Gal
# Summary of the method: as §1
# [13] = biological target: GlcNAc(a1-4)Gal(b1-4)GlcNAc(b1-3)Gal(b1-4)[Fuc(a1-3)]GlcNAc(b1-3)Gal(b1-4)[Fuc(a1-3)]GlcNAc
# Summary of the method: as §1
# [14] = biological target: Neu5Ac(a2-3)Gal(b1-3)GalNAc
# Summary of the method: as §1
# [15] = biological target: Neu5Ac(a2-3)Gal(b1-3)GalNAc6S
# Summary of the method: as §1
# [16] = biological target: Neu5Ac(a2-3)Gal(b1-3)GlcNAc
# Summary of the method: as §1
# [17] = biological target: Neu5Ac(a2-3)Gal(b1-3)GlcNAc6S
# Summary of the method: as §1
# [18] = biological target: Neu5Ac(a2-3)Gal(b1-3)[Fuc(a1-4)]GlcNAc(b1-3)Gal(b1-4)[Fuc(a1-3)]GlcNAc
# Summary of the method: as §1
# [19] = biological target: Neu5Ac(a2-3)Gal(b1-4)GlcNAc(b1-3)Gal(b1-4)GlcNAc(b1-3)Gal(b1-4)GlcNAc
# Summary of the method: as §1
# [20] = biological target: Neu5Ac(a2-3)Gal(b1-4)[Fuc(a1-3)]GlcNAc(b1-6)[Gal(b1-3)]GalNAc
# Summary of the method: as §1
# [21] = biological target: Neu5Ac(a2-3)Gal(b1-4)[Fuc(a1-3)]GlcNAc(b1-6)[Neu5Ac(a2-3)Gal(b1-3)]GalNAc
# Summary of the method: as §1
# Neu5Ac(a2-3)GalNAc = biological target: Neu5Ac(a2-3)GalNAc
# Summary of the method: as §1
# [22] = biological target: Neu5Ac(a2-6)Gal(b1-4)GlcNAc(b1-2)Man(a1-3)Man(b1-4)GlcNAc(b1-4)GlcNAc
# Summary of the method: as §1
# [23] = biological target: Neu5Ac(a2-6)Gal(b1-4)GlcNAc6S
# Summary of the method: as §1
# [24] = biological target: Neu5Ac(b2-6)Gal(b1-4)GlcNAc
# Summary of the method: as §1
# Neu5Gc(a2-3)Gal(b1-4)Glc = biological target: Neu5Gc(a2-3)Gal(b1-4)Glc
# Summary of the method: as §1
# Neu5Gc(a2-6)GalNAc = biological target: Neu5Gc(a2-6)GalNAc
# Summary of the method: as §1
binder,measurement,setting,value
B1,glycan array binding signal (z-score),[1],7.46
same,glycan array binding signal (z-score),[2],2.97
same,glycan array binding signal (z-score),Fuc(a1-2)[Gal(a1-3)]Gal,-0.352
same,glycan array binding signal (z-score),[3],7.21
same,glycan array binding signal (z-score),[4],5.38
same,glycan array binding signal (z-score),[5],-0.035
same,glycan array binding signal (z-score),[6],-0.363
same,glycan array binding signal (z-score),[7],0.233
same,glycan array binding signal (z-score),[8],-0.201
same,glycan array binding signal (z-score),[9],4.58
same,glycan array binding signal (z-score),Gal(a1-4)Gal(b1-4)GlcNAc,-0.229
same,glycan array binding signal (z-score),Gal(b1-2)Gal,-0.273
same,glycan array binding signal (z-score),[10],-0.258
same,glycan array binding signal (z-score),[11],-0.235
same,glycan array binding signal (z-score),[12],0.018
same,glycan array binding signal (z-score),GlcA(b1-6)Gal,-0.148
same,glycan array binding signal (z-score),[13],2.61
same,glycan array binding signal (z-score),[14],-0.323
same,glycan array binding signal (z-score),[15],-0.301
same,glycan array binding signal (z-score),[16],-0.274
same,glycan array binding signal (z-score),[17],-0.371
same,glycan array binding signal (z-score),[18],0.102
same,glycan array binding signal (z-score),[19],-0.331
same,glycan array binding signal (z-score),[20],8.12
same,glycan array binding signal (z-score),[21],4.25
same,glycan array binding signal (z-score),Neu5Ac(a2-3)GalNAc,-0.28
same,glycan array binding signal (z-score),[22],-0.309
same,glycan array binding signal (z-score),[23],-0.311
same,glycan array binding signal (z-score),[24],-0.253
same,glycan array binding signal (z-score),Neu5Gc(a2-3)Gal(b1-4)Glc,-0.189
same,glycan array binding signal (z-score),Neu5Gc(a2-6)GalNAc,-0.331
